Assay results from PMC4552634, “A New Set of Chemical Starting Points with Plasmodium falciparum Transmission-Blocking Potential for Antimalarial Drug Discovery” (PLoS ONE, 2015).
Hit rate of the full screen: of about 13,000 compounds, about 3,200 (25%) showed an effect of 50% or more. This is one part of the list.

tested on: P. falciparum stage V gametocytes; parameters: BacTiter-Glo ATP luminescence viability of purified stage V gametocytes in 384-well plates, per cent inhibition versus DMSO; conditions: 48 h, 5 µM; inhibitor

SMILES	% Inhibition [%]
O=C(Nc1ccc(-c2ccc(-c3nc4ccccc4[nH]3)s2)cc1)c1ccncc1 [TCMDC-136954]	11.16
CC[C@H]1CN2CC[C@H]1C[C@H]2[C@H](O)c1cc(N2CCCC(CO)C2)nc2ccc(OC)cc12 (stereo partly drawn) [TCMDC-141417]	-19.77
CCCCCn1c(Sc2ccc(C#N)c([N+](=O)[O-])c2)nnc1-c1ccc(OC)cc1 [TCMDC-135603]	31.95
COc1ccc(CCC(C)(C)NCC(O)c2cccc(C(F)(F)F)c2)cc1 (stereo not drawn) [TCMDC-131504]	-35.85
CN1CCC(C(=O)Nc2ccc(-c3ccc(-c4nc5ccccc5[nH]4)s3)cc2)CC1 [TCMDC-132179]	54.96
NCc1cccc(-c2cccc(CNC3CCN(Cc4ccccc4)CC3)c2)c1 [TCMDC-140477]	86.14
NC1=Nc2ccc(Cl)cc2C1(O)c1ccccc1 (stereo not drawn) [TCMDC-123492]	3.06
Cc1cc(=O)c(C2CCC(c3ccc(Cl)cc3)CC2)c(C)[nH]1 (stereo not drawn) [TCMDC-138154]	9.202
CNC(=O)c1cnc(Nc2ccc(OCC(O)CN(C)C)cc2)nc1Nc1cccc(Br)c1 (stereo not drawn) [TCMDC-141388]	25.03
CC(=O)c1ccc(NC(=O)NNC(=O)c2ccc(CCN3CCC(c4nc(COCC(F)(F)F)c(-c5ccc(F)cc5)o4)CC3)cc2)cc1 [TCMDC-131905]	-7.106
CCN(CC)CC(O)Cc1c2ccc([N+](=O)[O-])cc2nc2cc(OC)c(OC)cc12 (stereo not drawn) [TCMDC-138126]	37.45
CC1CCCN(Cc2c(O)ccc3c(=O)c(-c4nc5ccccc5s4)c(N)oc23)C1 (stereo not drawn) [TCMDC-124468]	-5.264
OCCN1CCN(C(=S)Nc2ccccc2)CC1 [TCMDC-123846]	-8.492
CN1CCN(c2ccnc3ccc(NC(=O)Nc4ccc(-c5ccncc5)c5ccccc45)cc23)CC1 [TCMDC-139251]	-4.793
Cc1cc(NC(=O)Nc2ccc(Cl)cc2F)c2ccccc2n1 [TCMDC-134658]	-34.71
Cc1ccc(F)cc1S(=O)(=O)NCC(C)c1ccc(NC(=O)Nc2cccc(F)c2)cc1 (stereo not drawn) [TCMDC-136380]	-32.92
CNC(=O)c1cnc(Nc2ccc(OCC(O)CN(C)C)cc2)nc1Nc1cccc(OC(C)C)c1 (stereo not drawn) [TCMDC-141389]	97.53
CN(C)CCNC(=O)NC1CN(c2ncnc3cc(-c4ccccc4)sc23)C1 [TCMDC-134388]	-2.865
CC(=O)Nc1nc(C(=O)Nc2ccc(-c3cccc(-c4nc5c(C)cccc5[nH]4)c3)cc2)cs1 [TCMDC-137131]	-2.039
CCCSc1nc2c(c(=O)n1Cc1ccco1)C1(CCCCC1)Cc1ccccc1-2 [TCMDC-123897]	-0.1623
CN1N=C2c3ccccc3CCC2C1c1ccc(C#N)cc1 (stereo not drawn) [TCMDC-123771]	-59.69

SMILES	% Inhibition [%]
COc1ccc(Cl)cc1-c1nc(C(=O)NCCN2CCCCC2)c(C(C)C)s1 [TCMDC-133715]	16.92
O=C(NC1CC1)c1ccc(Nc2nccc(-c3c(-c4cccc(NC(=O)c5c(F)cccc5F)c4)nn4ccccc34)n2)cc1 [TCMDC-136002]	-35.37
CN1CCCN(Cc2cccc(-c3ccc(NS(=O)(=O)c4cccc5cccnc45)cc3)c2)CC1 [TCMDC-136481]	100.2
CC(C)(C)Oc1ccc(CC2NC3(C(=O)N(Cc4ccc(C(C)(C)C)cc4)c4ccccc43)C3C(=O)N(c4ccc(Br)cc4)C(=O)C23)cc1 (stereo not drawn) [TCMDC-139774]	1.203
CC(=O)Nc1ccc(CN2CCC(N(C)c3cc(NC(=O)c4cccs4)ccn3)CC2)cc1 [TCMDC-134971]	-6.674
CN1CCCN(c2ccnc3cc4c(cc23)N(C(=O)c2ccc(Cl)cc2)CC4)CC1 [TCMDC-140240]	94.93
Cc1ccc2c(OCCN3CCC(Cc4ccc5c(c4)NC(=O)CO5)CC3)cc(F)cc2n1 [TCMDC-141356]	22.38
NC(N)=Nc1nc(-c2cccc(NC(=O)NCc3ccc(OC(F)(F)F)cc3)c2)cs1 [TCMDC-139556]	86.49
CC(Cc1ccc(CNC(=O)c2ccc(CC(C)NCCc3cccc(Cl)c3)cc2)cc1)NCCc1cccc(Cl)c1 (stereo not drawn) [TCMDC-139659]	108.3
Cc1c2ccncc2c(C)c2c1[nH]c1cc(Cc3ccccc3)c(O)cc12 [TCMDC-132053]	89.31
CCCOc1cc(NC(=O)Nc2ccnc3ccccc23)cc(OCCC)c1 [TCMDC-139491]	3.955
O=C(CCOc1ccccc1)NCC1CCCO1 (stereo not drawn) [TCMDC-123513]	13.36
CCCCCCNC(=O)c1nn(CCN2CCC(N3CCCC3)CC2)cc1-c1ccc(Cl)c(Cl)c1 [TCMDC-141907]	27.94
CC(C)N(C(=O)CSc1nc2cc(Cl)ccc2c(=O)n1Cc1ccccc1)C(C)C [TCMDC-123612]	6.529
COc1cc(NC(=O)c2sc(-c3ccc(Cl)cc3)cc2NC(=O)c2ccncc2)ccc1OCCN1CCCC1 [TCMDC-135398]	121.8
CN1CCN(c2ccnc3cc4c(cc23)N(C(=O)Nc2ccc(-c3ccncc3)c3ccccc23)CC4)CC1 [TCMDC-139371]	4.895
COc1ccc2nccc([C@@H](O)CN3CCC(NCc4ccc5nnsc5c4)CC3)c2c1 [TCMDC-140923]	19.95
Cc1cccc2nc(-c3cccc(-c4ccc(C(=O)N5CCCCC5C(C)O)cc4)c3)[nH]c12 (stereo not drawn) [TCMDC-132336]	92.31
Cc1cc(NN=Cc2ccc(F)cc2)c2ccc(F)cc2n1 [TCMDC-142039]	-75.1
CC(C)NCc1cccc(-c2cccc(NC(=O)c3ccc(C#N)cc3)c2)c1 [TCMDC-132656]	89.01
CN1C(C)(C)CC(NC(=O)c2ccc(-c3nc4cc(Cl)c(Cl)cc4[nH]3)cc2)CC1(C)C [TCMDC-139250]	28.21
